Experimental data taken from PubChem BioAssay AID463082 (The Scripps Research Institute Molecular Screening Center, 2010).
Screen size: about 330,000 compounds; about 4,900 (1.5%) were called active.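 Rule for the calls: active = inhibition above the mean inhibition across the screen plus 3 SD (cut at about 25% in these data); inactive = the rest.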 This excerpt belongs to a sample that is enriched for actives.

Target: Platelet-activating factor acetylhydrolase (Homo sapiens) (UniProt Q13093)
Test: pPAFAH enzyme inhibitors, primary screen, biochemical, fluorescence polarization, human (AID 463082);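 note: inhibitors block binding of the rhodamine activity-based probe so polarization drops; 0% = enzyme with DMSO and 100% = wells lacking pPAFAH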
Conditions: recombinant pPAFAH, FP-rhodamine probe fluorescence polarization; at 3.39 µM; hits give high values

Platelet-activating factor acetylhydrolase (Homo sapiens), sequence (Q13093 whole entry, looked up): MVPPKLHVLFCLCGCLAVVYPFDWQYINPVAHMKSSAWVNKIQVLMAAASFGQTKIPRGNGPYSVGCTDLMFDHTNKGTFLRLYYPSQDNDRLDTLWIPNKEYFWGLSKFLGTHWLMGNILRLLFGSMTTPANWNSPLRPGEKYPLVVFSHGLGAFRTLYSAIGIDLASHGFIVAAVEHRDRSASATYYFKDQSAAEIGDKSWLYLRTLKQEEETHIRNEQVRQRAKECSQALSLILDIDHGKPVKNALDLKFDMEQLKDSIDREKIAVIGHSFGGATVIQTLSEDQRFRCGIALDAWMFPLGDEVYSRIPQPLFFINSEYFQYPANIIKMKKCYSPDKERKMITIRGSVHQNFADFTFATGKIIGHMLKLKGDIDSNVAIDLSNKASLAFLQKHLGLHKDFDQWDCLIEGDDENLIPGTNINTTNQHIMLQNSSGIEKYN

| Compound | inhibition |
| --- | --- |
| CC(CC(=O)N1CCN(c2ccccc2)CC1)c1ccccc1 (configuration not stated) | 0.04% (inactive) |
| CC(=O)Nc1ccc(S(=O)(=O)Nc2nc(-c3ccc(C(C)(C)C)cc3)cs2)cc1 | 25.1% (active) |
| O=c1oc2ccc(C#CC3(O)CCCCC3)cc2cc1-n1cc(-c2ccsc2)nn1 | -0.61% (inactive) |
| CC(=O)Nc1cccc(OCC(=O)/C=C2\N(C)c3ccccc3C2(C)C)c1 | 1.61% (inactive) |
| CNC(=S)N/N=C/c1cn(Cc2ccc(C)cc2)c2ccccc12 | 18.1% (inactive) |
| O=C1Cc2cc(S(=O)(=O)Nc3cccc(F)c3)ccc2N1 | 24.4% (inactive) |
| NC(=O)c1sc2nc3c(c(-c4ccccc4)c2c1N)CCC3 | 25.1% (active) |
| COCCNC(=O)c1snc2ccc(Cl)cc12 | -0.4% (inactive) |
| CCc1cccc(C)c1NC(=O)CSc1nnc(-c2ccco2)n1N | -2.12% (inactive) |
| CCOC(=O)c1nc(Nc2ccc(C(=O)OC)cc2)c2ccccc2n1 | -0.04% (inactive) |
| O=C(Nc1ccccc1F)c1ccccc1-c1ccc(C(F)(F)F)cc1 | 0.76% (inactive) |
| O=c1c2c(-c3ccccc3)ccnc2[nH]n1-c1ccccc1 | 16.9% (inactive) |
| C=CCn1c(N)cc(=O)nc1SCC(=O)Nc1cccc2ccccc12 | 0.51% (inactive) |
| Cc1cc(NC(=O)c2ccccc2C)no1 | 2.84% (inactive) |
| N#CC1=C(N)N(c2ccc(F)cc2)C(=O)C1 | -0.02% (inactive) |
| COC(=O)c1sc(N2CCN(Cc3ccccc3)CC2)nc1N | 5.95% (inactive) |
| COc1cnc(-c2ccccn2)nc1Oc1ccc(C(C)(C)C)cc1 | 3.59% (inactive) |
| Cc1ccc2cc(/C=N/NC(=O)[C@@H]3CCCN3)c(Cl)nc2c1 | 3.82% (inactive) |
| Cc1sc2nc(CSCC(=O)NC3CCCCC3)[nH]c(=O)c2c1C | 9.75% (inactive) |
| Cc1ccc(C(=O)N/C(=C/c2cccs2)C(=O)NCC2CCCO2)cc1 (configuration not stated) | -4.31% (inactive) |
| CNC(=S)NNC(=O)c1oc2nc(-c3ccccc3)cc(-c3ccco3)c2c1N | 11% (inactive) |
| COC(=O)c1ccc(COc2ccc(/C=C/C(=O)c3ccc(OC)c(CSCC(=O)O)c3)cc2OC)cc1 | 28.7% (active) |

| Compound | inhibition |
| --- | --- |
| O=C(CCc1nnc2ccc(NCc3ccco3)nn12)Nc1cc(F)ccc1F | 32.9% (active) |
| O=[N+]([O-])c1cc(Cl)cc(/C=N/NC(=S)Nc2cc(S(=O)(=O)N3CCOCC3)ccc2Cl)c1O | 36.5% (active) |
| COc1ccc(NC(=O)COC(=O)c2ccc(NS(=O)(=O)/C=C/c3ccccc3)cc2)cc1 | 33.1% (active) |
| COc1ccc(N2CC(C(=O)NCCN3C(=O)S/C(=C\c4cccnc4)C3=O)CC2=O)c(OC)c1 (configuration not stated) | 65.4% (active) |
| Nn1c(SCC(=O)NC2CCCc3ccccc32)nnc1C1CC1 (configuration not stated) | -1.35% (inactive) |
| Cc1cccc(-c2nc(Nc3ccc(O)cc3)c3ccccc3n2)c1 | 26.7% (active) |
| Cc1ccc(-c2cc(C(=O)NCc3cn(C)nc3C)c3cc(Br)ccc3n2)cc1 | 2.72% (inactive) |
| COc1ccc(/C=C2\SC(=S)N(CCCC(=O)NC3CCCC3)C2=O)cc1OC | -4.96% (inactive) |
| Cc1cccc(-n2c(C)cc(/C=N/NC(N)=S)c2C)c1 | -4.16% (inactive) |
| CN(C)/C=N/c1cc(=O)n(C)c(=O)n1CC1CC1 | -0.49% (inactive) |
| S=C(NCC1CCCO1)N1CCN(c2ccc(Cl)c(Cl)c2)CC1 (configuration not stated) | 14.9% (inactive) |
| CCN(CCCNC(=O)c1ccc2c(c1)NC(=O)CN2C)c1cccc(C)c1 | 28% (active) |
| C=CCOc1ccc(/C=C2\SC(=S)N(CCC(=O)O)C2=O)cc1 | 10.2% (inactive) |
| Cc1cc(=O)oc2c(C)c(OCC(=O)NCCc3ccc(S(N)(=O)=O)cc3)ccc12 | 1.13% (inactive) |
| CC(C)(C)C(=O)OCc1nc(-c2ccc(O)c(O)c2)cs1 | 27.5% (active) |
| CCSCc1nc(N)nc(NCCc2ccccc2)n1 | 5.83% (inactive) |
| O=C(NCCN1CCOC1=O)C1CCC(=O)N(CCc2ccc(Cl)cc2)C1 (configuration not stated) | 6.31% (inactive) |
| CN(C)S(=O)(=O)c1cccc(NC(=S)N/N=C/C(=O)c2ccccc2)c1 | 12.9% (inactive) |
| O=C(CN1CCN(c2cccc(Cl)c2)CC1)Nc1ccc(S(=O)(=O)N2CCOCC2)cc1 | 5.13% (inactive) |
| CCC1(CC)C(=O)C2=C3C1[C@H](C(=O)OC)C=C(C(=O)OC)C[C@H]3[C@H]1C(=O)N(Cc3ccccc3)C(=O)[C@H]1[C@H]2C (some centres not stated) | 9.48% (inactive) |
| Cc1cccc(NC(=S)NCCc2ccc(F)cc2)c1C | 3.05% (inactive) |
| CC(=O)Oc1c(C(=O)c2nnc(C)o2)c(=O)n(Cc2ccccc2)c2ccccc12 | 4.19% (inactive) |

| Compound | inhibition |
| --- | --- |
| N[C@@H](Cc1ccccc1)C(=O)N1CCC(C(=O)NCC(=O)Nc2ccc(F)cc2)CC1 | 2.49% (inactive) |
| Cc1ccccc1NC(=O)CCNS(=O)(=O)c1ccc2[nH]c(=O)oc2c1 | 0.18% (inactive) |
| CC(C)N(C(=O)CSc1nnc(NC2CC2)s1)c1ccccc1 | -0.35% (inactive) |
| CN(C)S(=O)(=O)c1ccc(N2CCCC2)c(C(=O)Nc2cccc(F)c2)c1 | -2.43% (inactive) |
| O=C(COc1cccc2ccccc12)Nc1cc(S(=O)(=O)N2CCOCC2)ccc1N1CCOCC1 | 9.7% (inactive) |
| O=C(NCCCO)/C(=C\C=C\c1ccccc1)NC(=O)c1ccccc1Cl | 5.51% (inactive) |
| CSC1=NC2(C)CCCCC2C12C=CC(=O)C=C2 (configuration not stated) | 5.48% (inactive) |
| CC1CCC(NC(=O)C2c3ccccc3C(=O)N2Cc2ccc3c(c2)OCO3)CC1 (configuration not stated) | -0.02% (inactive) |
| O=C(Nc1cccc(S(=O)(=O)NC2=NCCC2)c1)C1CCCCC1 | 3.38% (inactive) |
| O=C(CNC(=O)c1n[nH]c2ccccc12)Nc1cc(Cl)ccc1Cl | -4.9% (inactive) |
| CC(=O)Nc1cccc(Nc2nc(-c3cccs3)nc3ccccc23)c1 | -12.8% (inactive) |
| COc1ccc(NC(=O)C(NC(C)=O)C(=O)NCc2ccccc2Cl)cc1 (configuration not stated) | -2.3% (inactive) |
| CCOC(=O)CSc1nnc(CNC(=O)c2cccs2)n1-c1cc(OC)ccc1OC | 4.54% (inactive) |
| CCCc1cc(=O)[nH]c(SCC(=O)N2C(C)CCCC2C)n1 (configuration not stated) | 8.03% (inactive) |
| COc1ccc(-n2c(SCC(=O)OC(C)C)nnc2-c2ccccn2)cc1 | 6.1% (inactive) |
| CCOC(=O)c1c(C)oc(C)c(C(=O)OCC)c1=O | -1.33% (inactive) |
| O=C(COC(=O)Cc1ccc([N+](=O)[O-])cc1)NC1CCCCCC1 | 12.4% (inactive) |
| Cc1ccc(-c2nn(-c3ccccc3)cc2/C=C2\SC(=S)N(CCCCCC(=O)O)C2=O)o1 | 31.3% (active) |
| O=C(Cc1cccs1)N1CCCC(c2nc(-c3ccc(S(=O)(=O)N4CCCC4)cc3)no2)C1 (configuration not stated) | 3.46% (inactive) |
| Cc1ccc(C)c(NC(=O)CCC(=O)N/N=C2/CC(=O)CC(C)(C)C2)c1 | 34.2% (active) |
| CC(=O)Oc1cccc(N2C(=O)CC(Nc3ccc(N4CCOCC4)cc3)C2=O)c1 (configuration not stated) | 25.3% (active) |
| Cc1c(CC(=O)N2CCN(C(=O)C3COc4ccccc4O3)CC2)c(=O)oc2c(O)c(O)ccc12 (configuration not stated) | 80.7% (active) |

| Compound | inhibition |
| --- | --- |
| CCOc1ccc(NS(=O)(=O)c2ccc(C(=O)NC3CCN(Cc4ccccc4)CC3)cc2)cc1 | 24.1% (inactive) |
| CC(=O)Nc1ccc(S(=O)(=O)Nc2cccc(NC(=O)C(C)(C)C)c2)cc1 | 6.07% (inactive) |
| COc1ccc(CN2C3CCCC2CC(NC(=O)c2cccc(F)c2)C3)cc1 (configuration not stated) | 0.56% (inactive) |
| O=C(N/N=C\c1cc(Br)c(Br)o1)C1COc2ccccc2O1 (configuration not stated) | -1.47% (inactive) |
| COc1cc2c(C(=O)O)c(C)n(C)c2c2ccccc12 | 8.22% (inactive) |
| Cc1ccccc1C(=O)NC(=S)Nc1ccc(N2CCN(C(=O)c3ccccc3)CC2)cc1 | 8.73% (inactive) |
| CN(C)C(=O)CCc1ccc2c3c([nH]c2c1)[C@]1(C)[C@@H](C(=O)N2CCCCC2)C[C@H](CC(=O)NCCC2=CCCCC2)C(=O)N1CC3 | 9.04% (inactive) |
| O=C(NCc1ccc(F)cc1)C1CCC(CNc2c(N3CCOCC3)c(=O)c2=O)CC1 (configuration not stated) | 1.22% (inactive) |
| FC(F)(F)c1cccc(Cc2noc(CN3CCC(N4CCCCC4)CC3)n2)c1 | -0.07% (inactive) |
| C=CCn1c(=S)[nH]c2scc(-c3ccco3)c2c1=O | 42.6% (active) |
| COc1ccccc1C(CNC(=O)c1cccc(NS(=O)(=O)c2ccc(Br)cc2)c1)N(C)C (configuration not stated) | 4.01% (inactive) |
| C=CCNC(=O)C1CC2c3ccccc3C1c1ccccc12 (configuration not stated) | 3.92% (inactive) |
| COc1ccccc1NC(=O)CCSc1nnc(-c2ccc(O)cc2)o1 | -1.64% (inactive) |
| CCCC(C)C(=O)NCc1ccncc1 (configuration not stated) | -2.95% (inactive) |
| Cc1cccc(C(=O)Nc2ccc(C(=O)/C=C/c3cccs3)cc2)c1 | -9.49% (inactive) |
| COc1ccc(C(CNC(=O)c2cccc(NS(=O)(=O)c3ccc(C)c(F)c3)c2)N2CCCC2)cc1 (configuration not stated) | 5.75% (inactive) |
| CC(=O)Nc1cccc(/C(C)=N/NC(=O)c2c(-c3ccccc3Cl)noc2C)c1 | 5.03% (inactive) |
| COc1ccc(CNc2cc(C)cc(C)c2)cc1OC | 0.82% (inactive) |
| CC1(C)CC(=O)C/C(=N\NC(=O)c2cccs2)C1 | 1.45% (inactive) |
| CS/C(=C\C(=O)c1ccco1)Nc1ccccc1Cl | 3.63% (inactive) |
| CCOC(=O)N/N=C/c1cn(Cc2ccccc2Cl)c2ccccc12 | 30.1% (active) |
